{"source": "the antibiotic and cytotoxicity screens of Wong et al. (2023)", "note": "About 1,500 (3.8%) of roughly 39,000 compounds were called active. The list comes from a sample in which actives are over-represented; it also holds similar structures and randomly drawn compounds.", "data": [{"test_system": "HSkMC (human skeletal muscle cells)", "assay": "cytotoxicity call (relative viability < 0.9)", "details": "10 µM", "values": [{"compound": "C[C@H]1CN([C@@H](C)CO)C(=O)c2cc(Br)cnc2O[C@H]1CN(C)S(=O)(=O)c1cccs1", "cytotoxicity call": "inactive"}, {"compound": "C[C@H]1CN([C@@H](C)CO)C(=O)Cc2cc(NC(=O)CCC(F)(F)F)ccc2O[C@H]1CN(C)Cc1ccc(-c2ccccc2)cc1", "cytotoxicity call": "inactive"}, {"compound": "CO[C@@H]1CN(C)C(=O)c2ccc(NC(=O)CN(C)C)cc2OC[C@@H](C)N(C(=O)c2ccncc2)C[C@H]1C", "cytotoxicity call": "inactive"}, {"compound": "N=C(C[n+]1ccccc1)NO", "cytotoxicity call": "inactive"}, {"compound": "Cc1cc(O)n(C[C@H]2CCCO2)c(=O)c1C#N", "cytotoxicity call": "inactive"}, {"compound": "C[C@H]1CN([C@@H](C)CO)C(=O)c2cc(NC(=O)C3CC3)ccc2O[C@H]1CN(C)Cc1ccc2c(c1)OCO2", "cytotoxicity call": "inactive"}, {"compound": "C[C@H]1CN([C@@H](C)CO)C(=O)c2cccc(NC(=O)Nc3ccccc3)c2O[C@H]1CN(C)Cc1ccc(C(=O)Nc2ccccc2N)cc1", "cytotoxicity call": "active"}, {"compound": "COc1ccc(NC(=O)N(C)C[C@@H]2Oc3ccc(NS(=O)(=O)c4c(C)noc4C)cc3C(=O)N([C@@H](C)CO)C[C@@H]2C)cc1", "cytotoxicity call": "inactive"}, {"compound": "O=C(C[C@H]1C[C@H]2c3cc(NS(=O)(=O)c4ccccc4)ccc3O[C@H]2[C@H](CO)O1)NCC(F)(F)F", "cytotoxicity call": "inactive"}, {"compound": "C[C@@H]1CCCCO[C@@H](CN(C)C(=O)Cc2ccccc2)[C@@H](C)CN([C@@H](C)CO)C(=O)c2cc(NS(=O)(=O)c3ccc(Cl)cc3)ccc2O1", "cytotoxicity call": "inactive"}, {"compound": "C[C@@H]1CCCCO[C@H](CN(C)S(=O)(=O)c2cccs2)[C@@H](C)CN([C@H](C)CO)C(=O)c2cc(NC(=O)CCC(F)(F)F)ccc2O1", "cytotoxicity call": "inactive"}, {"compound": "COc1ccc(CN(C)C[C@@H]2OCCCC[C@H](C)Oc3ccc(NC(=O)CCC(F)(F)F)cc3C(=O)N([C@@H](C)CO)C[C@H]2C)cc1", "cytotoxicity call": "inactive"}, {"compound": "COc1ccc(C[C@@H](N)C(=O)N[C@@H]2[C@@H](O)[C@@H](n3cnc4c(N(C)C)ncnc43)O[C@@H]2CO)cc1", "cytotoxicity call": "active"}, {"compound": "CC=Cc1ccc2n(c1=O)C[C@H]1[C@H](CO)[C@@H](C(=O)NCCc3cn(C)cn3)N(C(=O)C3CC3)[C@@H]21", "cytotoxicity call": "inactive"}, {"compound": "C[C@@H]1CN([C@H](C)CO)C(=O)c2cc(NC(=O)Nc3ccc(F)cc3)ccc2O[C@@H](C)CCCCO[C@@H]1CN(C)Cc1ccccc1", "cytotoxicity call": "inactive"}, {"compound": "C[C@H]1CN([C@@H](C)CO)C(=O)Cc2cc(NS(=O)(=O)c3ccccc3)ccc2O[C@H]1CN(C)Cc1ccc(Oc2ccccc2)cc1", "cytotoxicity call": "inactive"}, {"compound": "CC(=O)n1cc([C@H]2C=C(C(=O)NCc3ccccc3)O[C@@H](OCc3ccc(CO)cc3)C2)c2ccccc21", "cytotoxicity call": "inactive"}, {"compound": "C[C@@H]1CN([C@H](C)CO)C(=O)Cc2cc(NS(=O)(=O)c3cccs3)ccc2O[C@H]1CN(C)Cc1ccc(Cl)c(Cl)c1", "cytotoxicity call": "active"}]}]}
